Molecules are shown by their SMILES. The panel holds about 79,000 compounds, 15% with a hit somewhere; the sample as a whole holds those more often. Calls of active or inactive are those of the source. Rule as the data show it: active = growth inhibition above about 70%; inactive = the rest.

The nature of this assay: NCI Yeast Anticancer Drug Screen. Data for the rad50 strain (AID 155).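 Also: 0% = growth of vehicle-only cultures of the same strain.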 Particulars: S. cerevisiae rad50 strain growth inhibition; at 50.0 µM; active compounds read high. An outline of the steps:
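Compounds were tested on a yeast strain with an engineered DNA damage repair alteration; the reported value is growth inhibition normalised to vehicle treatment.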
As to `CCCC(C)(COC(N)=O)COC(=O)NC1CC1` (stereo not given), the growth inhibition is 21.9% (inactive).
Take `O=C(O)C(CSC(c1ccccc1)c1ccccc1)NC(=O)C(c1ccccc1)c1ccccc1` (stereo not given): the growth inhibition was 52.5% (inactive).
Turning to `CC1=CC2CC(C)=C(CC[C@]3(C)CC[C@H]([C@@H](C)C(=O)O)OO3)C(C)(C)C2CC1` (stereo not given in full), the growth inhibition was 91.7% (active).
Take `O=[N+]([O-])/C=C/c1c(Cl)cccc1Cl`: the growth inhibition is 99.2% (active).
As for `O=[n+]1c2ccccc2n([O-])c2ccccc21.[Cl][Cu][Cl]`, the growth inhibition was 99.1% (active).
Next, `CC(=O)C(CN1CCOCC1)C(c1ccccc1)c1c(O)c2ccccc2oc1=O` (stereo not given): -1.6% (inactive); `CC(C)c1oc(=O)cc2c1C(O)C1OC(=O)C3(C)C(O)C4OC4C2(C)C13` (stereo not given): 31.9% (inactive); `C#CCN1C(=O)N(CC#C)C(=O)C(CC#C)(C(CC=C)c2ccccc2)C1=O` (stereo not given): 57.3% (inactive).
The result for `COC(=O)C1c2c(C)cc3n2C(C=CC3)C1C(=O)OC` (stereo not given) reads 13.2% (inactive).
Next, `[Cl][Hg][c]1ccc(Cl)s1`: 99.2% (active); `N#CC(Cl)(Cl)CCl`: -16.8% (inactive); `O=C1CCC(=O)N1SC(Cl)(Cl)Cl`: 99.7% (active).
As to `CCCC(=O)O.CCCC(=O)O.CCCC(=O)O.CCCC(=O)O.[Rh].[Rh]`, the growth inhibition was 22% (inactive).
Regarding `CC(CCC/C=C/CCCN(C)C(=N)N)CC(C)C1OC(=O)C(C)C(O)/C=C/C(C)C(O)C(C)C(O)C(C)C(O)CCCC(O)CC2(O)OC(CC(OC(=O)CC(=O)O)CC(O)CC(O)C(C)C(O)/C=C/C=C/C1C)CC(O)C2O` (stereo not given), the growth inhibition is 92.9% (active).
Regarding `OC(CN(CCCl)CCCl)C(O)C(O)C(O)CN(CCCl)CCCl` (stereo not given), the growth inhibition is 77.6% (active).

Values taken from PubChem BioAssay (NCI).
